# Where a name gives a salt, the structure may show the parent alone. The campaign covered roughly 1,500 compounds. About 30 (2%) showed activity. The sample holds actives, similar compounds and a random draw of the others, so the mix is not that of the screen. A number with no mark means an inactive call.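 How the source made its calls: active = robust z-score below -2; a few such results were not called.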
# Test system: optoTopBP1 Flp-In 293 T-REx (HEK293) cells
# Test: light-induced TopBP1 condensate (nuclear foci) count, plate-normalised robust z-score vs non-control wells; higher = more TopBP1 condensates (negative = condensation inhibitor), active = hit call of the paper
# Conditions: 10 µM; incubation time 2 h
row,SMILES,light-induced TopBP1 condensate (z-score)
1,C#C[C@]1(O)CC[C@H]2[C@@H]3CCC4=CC(=O)CCC4=C3C=C[C@@]21CC [Gestrinone],0.545
2,C[N+]1(C)[C@@H]2CC[C@H]1C[C@@H](OC(=O)C(CO)c1ccccc1)C2 (stereo not given in full) [Methylatropine nitrate],-0.568
3,CO[C@]12C[C@@H](COC(=O)c3cncc(Br)c3)CN(C)[C@@H]1Cc1cn(C)c3cccc2c13 [Nicergoline],-0.703
4,CC(=O)O[C@H]1C[C@H](O[C@H]2[C@@H](O)C[C@H](O[C@H]3[C@@H](O)C[C@H](O[C@H]4CC[C@@]5(C)[C@H](CC[C@@H]6[C@@H]5C[C@@H](O)[C@]5(C)[C@@H](C7=CC(=O)OC7)CC[C@]65O)C4)O[C@@H]3C)O[C@@H]2C)O[C@H](C)[C@H]1O[C@@H]1O[C@H](CO)[C@@H](O)[C@H](O)[C@H]1O [Lanatoside C],-1.56
5,C[C@]12CC[C@@H](O)C[C@H]1CC[C@@H]1[C@@H]2CC[C@]2(C)C(=O)CC[C@@H]12 [3-alpha-Hydroxy-5-beta-androstan-17-one],-0.529
6,C[C@]12CC[C@@H](O)C[C@@H]1CC[C@@H]1[C@@H]2CC[C@]2(C)C(=O)CC[C@@H]12 [Androsterone],0.981
7,O=C([O-])c1ccccc1-c1c2cc(Br)c(=O)cc-2oc2[c]([Hg+])c([O-])c(Br)cc12.[Na+].[Na+].[OH-] [Merbromin],-0.221
8,C[CH2][Hg][S]c1ccccc1C(=O)[O-].[Na+] [Thimerosal],-8.21 (active)
9,CC(=O)O[C@H]1CC[C@@]2(C)C(=CC[C@@H]3[C@@H]2CC[C@]2(C)C(=O)CC[C@@H]32)C1 [Dehydroisoandosterone 3-acetate],-0.674
10,CC(=O)NC1CCSC1=O (racemic) [N-Acetyl-DL-homocysteine Thiolactone],-0.247
11,COc1cc([C@@H]2c3cc4c(cc3[C@H](O)[C@H]3COC(=O)[C@H]23)OCO4)cc(OC)c1OC [Podophyllotoxin],-2.43 (active)
12,COc1cc2c(c(OC)c1OC)-c1ccc(OC)c(=O)cc1[C@@H](NC(C)=O)CC2 [Colchicine],-1.18
13,C[C@]12CC[C@H](O)C[C@@H]1CC[C@@H]1[C@@H]2CC[C@]2(C)C(=O)CC[C@@H]12 [Epiandrosterone],-0.588
14,C[C@]12CC[C@H](O)C[C@H]1CC[C@@H]1[C@@H]2CC[C@]2(C)[C@@H](C3=CC(=O)OC3)CC[C@]12O [Digitoxigenin],-2.06 (active)
15,CC(CCc1ccccc1)NC(C)C(O)c1ccc(O)cc1 (stereo not given) [Nylidrin],0.555
16,C[C@]12CCC(=O)C=C1C=C[C@@H]1[C@@H]2CC[C@@]2(C)[C@H]1CC[C@@]2(O)CCC(=O)O [Canrenoic acid potassium salt],1.33
17,COc1ccc(CCN)cc1OC [Homoveratrylamine],-1.31
18,C[C@]12CC[C@H]3[C@@H](CCC4=CC(=O)CC[C@@H]43)[C@@H]1CC[C@@H]2O [Nandrolone],2.28
19,C[C@]12CC[C@H](O)C[C@H]1CC[C@@H]1[C@@H]2C[C@@H](O)[C@]2(C)[C@@H](C3=CC(=O)OC3)CC[C@]12O [Digoxigenin],-2.51 (active)
20,CN1C(=O)COc2c(C(=O)NC3CN4CCC3CC4)cc(Cl)cc21 (stereo not given) [Azasetron hydrochloride],0.519

# Reference: the supplement of paper PMC12582362
